# Results as given in PubChem BioAssay.
# Active and inactive are the calls of the source. Cut-off read from the data, not from the text of the source, unless noted: active = inhibition above about 80%; inactive = the rest.
# What was measured:
# [1] = growth inhibition, single agent or in combination, cell-based, chromothripsis tumors, cisplatin or BGB combos (AID 1671449); conditions: LFS_MB_P medulloblastoma cells;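 note: cells exposed for 96 hours; 0% = vehicle DMSO and 100% = killing by high DMSO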
# [2] = growth inhibition, single agent and combos, cell-based, chromothripsis tumors, cisplatin or BGB combos (AID 1671450); conditions: HDN33 neuroblastoma cells, stronger effect = higher value;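 note: cells exposed to compound for four days; 0% = vehicle DMSO and 100% = cell killing by high DMSO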
# [3] = growth inhibition, single agents and combos, ICB984, cell-based, cisplatin or BGB combos, synergistic combos for chromothripsis tumors (AID 1671451; call rule not given here;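 note: cells exposed for 96 hours before readout; 0% = vehicle DMSO and 100% = killing by high DMSO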); conditions: ICB984 medulloblastoma cells, drug combinations, stronger effect = higher value
# [4] = growth inhibition, single agents and combos, LFS_MB_1R, cell-based, cisplatin or BGB combos, synergistic combos for chromothripsis tumors (AID 1671452); conditions: LFS_MB_1R medulloblastoma cells, stronger effect = higher value;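 note: cells exposed for 96 hours before readout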
# [5] = growth inhibition, single agents and combos, HTB85, cell-based, BGB or cisplatin IC20 combos, synergistic combos for chromothripsis tumors (AID 1671453); conditions: HTB85 osteosarcoma cells, drug combinations, stronger effect = higher value;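 note: cells exposed for 96 hours before readout; 0% = vehicle DMSO and 100% = high DMSO killing control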
# [6] = growth inhibition, single agents and combos, CRL2098, cell-based, BGB or cisplatin IC20 combos, synergistic combos for chromothripsis tumors (AID 1671454); conditions: CRL2098 osteosarcoma cells, drug combinations, stronger effect = higher value;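 note: cells exposed for 96 h before readout; 0% = vehicle DMSO and 100% = killing by high DMSO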
# [7] = growth inhibition, single agents and combos, HD-MB03, cell-based, BGB or cisplatin IC20 combos, synergistic combos for chromothripsis tumors (AID 1671455; in the data active = inhibition above about 83%;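 note: 0% = vehicle DMSO and 100% = high DMSO as cytotoxic control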); conditions: HD-MB03 medulloblastoma cells, stronger effect = higher value
# [8] = growth inhibition, single agents and combos, UWB1.289, cell-based, BGB or cisplatin combos, synergistic combos for chromothripsis tumors (AID 1671456); conditions: UWB1.289 ovarian carcinoma cells, stronger effect = higher value;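 note: cells exposed to compound for four days; 0% = vehicle DMSO and 100% = killing by high DMSO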
# [9] = growth inhibition, single agents and combos, LFS_MB_2R, cell-based, cisplatin combos, synergistic combos for chromothripsis tumors (AID 1671457); conditions: LFS_MB_2R medulloblastoma cells, stronger effect = higher value;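 note: cells exposed to compound for four days before readout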
# [10] = growth inhibition, MDA-MB-436, cell-based, BGB or cisplatin combos, synergistic combos for chromothripsis tumors (AID 1671458; call rule not given here;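 note: cells exposed for 96 hours; 0% = vehicle DMSO and 100% = killing by high DMSO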); conditions: MDA-MB-436 breast carcinoma growth inhibition, drug combinations, stronger effect = higher value
# [11] = UWB1.289_BRCA1 ovarian cancer growth, cell-based, BGB or cisplatin combinations (AID 1671459); conditions: UWB1.289 BRCA1 ovarian carcinoma, drug combinations, stronger effect = higher value
# [12] = drug combination toxicity in non-malignant astrocytes – cell-based, BGB or cisplatin IC20 combos, cytotoxicity control for chromothriptic childhood tumor combination screen (AID 1671460); conditions: Human astrocytes, viability inhibition, drug combinations, at 0.5 µM, stronger effect = higher value;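 note: cells exposed to compounds for 96 hours before viability readout; 0% = vehicle and 100% = killing control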
# [13] = BT084 cell growth, single and combined drugs, ICGC_MB145, cisplatin and BGB IC40 combos (AID 1671461); conditions: BT084 medulloblastoma cells, drug combinations, stronger effect = higher value;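 note: cells exposed to drugs for 96 hours; 0% = vehicle DMSO and 100% = high DMSO full killing control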
# [14] = RCMB18 cell growth, single agent and combined, cisplatin and BGB IC40 combos (AID 1671462); conditions: RCMB18 medulloblastoma cells, stronger effect = higher value;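 note: cells exposed to compound for four days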
# [15] = CRL1545 cell growth, single agent and combined, cisplatin and BGB IC20 combos (AID 1671464); conditions: CRL1545 osteosarcoma cells, stronger effect = higher value;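 note: cells exposed to compound for 96 hours before readout; 0% = vehicle DMSO and 100% = high DMSO killing control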
# [16] = at 0.5 µM, stronger effect = higher value
# [17] = measured here: combination with BGB IC20, at 0.005 µM
# [18] = measured here: combination with BGB IC40, at 0.005 µM
# [19] = measured here: combination with BGB IC40, at 0.05 µM
# [20] = measured here: combination with cisplatin, at 0.5 µM, stronger effect = higher value
# [21] = measured here: combination with cisplatin, at 5 µM, stronger effect = higher value
# [22] = measured here: with BGB IC20 combination, at 0.5 µM
# [23] = measured here: with cisplatin IC20 combination, at 0.5 µM
# [24] = measured here: 5 uM single agent, at 5 µM
# [25] = measured here: combination with cisplatin, at 0.5 µM
# [26] = measured here: combination with cisplatin, at 5 µM
# [27] = measured here: with BGB IC20, at 0.5 µM
# [28] = measured here: with BGB IC20, at 5 µM
# [29] = measured here: with cisplatin IC20, at 0.5 µM
# [30] = measured here: with cisplatin IC20, at 5 µM
# [31] = measured here: combination with BGB at IC20, at 0.5 µM
# [32] = measured here: combination with cisplatin at IC20, at 0.5 µM
# [33] = measured here: combo with BGB at IC20, at 0.5 µM
# [34] = measured here: combo with cisplatin at IC20, at 0.5 µM
# [35] = measured here: inhibition with BGB combination, at 0.05 µM
# [36] = measured here: inhibition with cisplatin combination, at 0.05 µM
# [37] = measured here: BGB combination, at 0.5 µM
# [38] = measured here: BGB combination, at 5 µM
# [39] = measured here: cisplatin combination, at 0.5 µM
# [40] = measured here: cisplatin combination, at 5 µM
# [41] = BGB combination, concentration series, at 5 µM
# [42] = cisplatin combination, concentration series, at 5 µM
# [43] = measured here: combo with BGB IC20
# [44] = measured here: combo with cisplatin IC20
# [45] = cisplatin combination, at 0.5 µM
# [46] = measured here: BGB IC40 combination 0.05 uM, at 0.05 µM
# [47] = measured here: BGB IC40 combination, at 0.05 µM
smiles,measurement,setting,value
C[n+]1ccc(-c2c3nc(c(-c4cc[n+](C)cc4)c4ccc([nH]4)c(-c4cc[n+](C)cc4)c4nc(c(-c5cc[n+](C)cc5)c5ccc2[nH]5)C=C4)C=C3)cc1,inhibition,[1]; [16],-16.4% (inactive)
same,inhibition,[1]; [17],4.93%
same,inhibition,[1]; [18],-7.27%
same,inhibition,[1]; [19],5.45%
same,inhibition,[1]; [20],-7.43%
same,inhibition,[1]; [21],6.44%
same,inhibition,"[2]; BGB combo, at 5 µM",-33%
same,inhibition,[2]; at 0.5 µM,-31.4% (inactive)
same,inhibition,"[2]; cisplatin combo, at 5 µM",-48.7%
same,inhibition,[2]; [22],-41%
same,inhibition,[2]; [23],-34.4%
same,inhibition,"[2]; single agent, at 5 µM",-48.2%
same,inhibition,"[3]; BGB IC20 combo, at 0.005 µM",-7.96%
same,inhibition,"[3]; BGB IC40 combo, at 0.005 µM",-38.9%
same,inhibition,"[3]; BGB IC40 combo, at 0.05 µM",-28.5%
same,inhibition,[3]; at 0.5 µM,-22.5% (inactive)
same,inhibition,"[3]; cisplatin combo, at 0.05 µM",-33.6%
same,inhibition,"[3]; cisplatin combo, at 0.5 µM",-35.2%
same,inhibition,"[3]; cisplatin combo, at 5 µM",-30.8%
same,inhibition,[3]; [24],-3.94%
same,inhibition,[4]; at 0.5 µM,-33.2% (inactive)
same,inhibition,[4]; [19],-38.7%
same,inhibition,[4]; [25],-36.8%
same,inhibition,[4]; [26],-24.6%
same,inhibition,[5]; at 0.5 µM,-31.3% (inactive)
same,inhibition,[5]; [27],-48.7%
same,inhibition,[5]; [28],-28.8%
same,inhibition,[5]; [29],-29.2%
same,inhibition,[5]; [30],1.2%
same,inhibition,"[5]; single agent, at 5 µM",-24.3%
same,inhibition,[6]; at 0.5 µM,-75.6% (inactive)
same,inhibition,[6]; [31],-55.7%
same,inhibition,[6]; [32],-59.6%
same,inhibition,[7]; at 0.5 µM,-18.1% (inactive)
same,inhibition,[7]; [33],-21.5%
same,inhibition,[7]; [34],-12.4%
same,inhibition,[8]; at 0.5 µM,-15% (inactive)
same,inhibition,[8]; [35],-39.4%
same,inhibition,[8]; [36],-10%
same,inhibition,[9]; at 0.5 µM,-18.1% (inactive)
same,inhibition,[9]; [25],-16.6%
same,inhibition,[9]; [26],-12.4%
same,inhibition,[10]; at 0.5 µM,-9.73% (inactive)
same,inhibition,[10]; [37],-10.7%
same,inhibition,[10]; [38],-18%
same,inhibition,[10]; [39],-7.22%
same,inhibition,[10]; [40],-11.9%
same,inhibition,[11]; [41],-36.3%
same,inhibition,[11]; at 0.5 µM,-17.4% (inactive)
same,inhibition,[11]; [42],-6.54%
same,inhibition,[12],-1.53% (inactive)
same,inhibition,[12]; [43],4.28%
same,inhibition,[12]; [44],3.89%
same,inhibition,[13]; at 0.5 µM,-2.03% (inactive)
same,inhibition,[13]; [45],-16.4%
same,inhibition,"[13]; cisplatin combination, at 5 µM",4.22%
same,inhibition,[13]; [46],-24.6%
same,inhibition,"[13]; single agent, at 5 µM",-14.3%
same,inhibition,[14]; at 0.5 µM,-13.6% (inactive)
same,inhibition,"[14]; cisplatin combo, at 5 µM",1.63%
same,inhibition,[14]; [47],-15.7%
same,inhibition,[14]; [25],-4.98%
same,inhibition,"[14]; single agent, at 5 µM",-32.1%
same,inhibition,[15]; at 0.5 µM,-40.2% (inactive)
same,inhibition,[15]; [22],-36.3%
same,inhibition,[15]; [23],-42.2%
same,inhibition,"[15]; single agent, at 0.05 µM",-36.8%
same,inhibition,"[15]; single agent, at 5 µM",45%
COc1nc(N)nc2c1ncn2[C@@H]1O[C@H](CO)[C@@H](O)[C@H]1O,inhibition,[1]; [16],4.72% (inactive)
same,inhibition,[1]; [17],15.5%
same,inhibition,[1]; [18],9.31%
same,inhibition,[1]; [19],-38.6%
same,inhibition,[1]; [20],58.9%
same,inhibition,[1]; [21],5.54%
same,inhibition,"[2]; BGB combo, at 5 µM",-39.7%
same,inhibition,[2]; at 0.5 µM,-10.9% (inactive)
same,inhibition,"[2]; cisplatin combo, at 5 µM",-30.3%
same,inhibition,[2]; [22],-0.293%
same,inhibition,[2]; [23],-13.5%
same,inhibition,"[2]; single agent, at 5 µM",-2.81%
same,inhibition,"[3]; BGB IC20 combo, at 0.005 µM",-28.6%
same,inhibition,"[3]; BGB IC40 combo, at 0.005 µM",-6.48%
same,inhibition,"[3]; BGB IC40 combo, at 0.05 µM",-21%
same,inhibition,[3]; at 0.5 µM,-21.1% (inactive)
same,inhibition,"[3]; cisplatin combo, at 0.05 µM",-25.3%
same,inhibition,"[3]; cisplatin combo, at 0.5 µM",-22.6%
same,inhibition,"[3]; cisplatin combo, at 5 µM",-28.5%
same,inhibition,[3]; [24],-19.6%
same,inhibition,[4]; at 0.5 µM,-13.7% (inactive)
same,inhibition,[4]; [19],-35.3%
same,inhibition,[4]; [25],-34.3%
same,inhibition,[4]; [26],-13.1%
same,inhibition,[5]; at 0.5 µM,-19.2% (inactive)
same,inhibition,[5]; [27],-19.6%
same,inhibition,[5]; [28],-25.8%
same,inhibition,[5]; [29],-42.1%
same,inhibition,[5]; [30],-37.2%
same,inhibition,"[5]; single agent, at 5 µM",-10.5%
same,inhibition,[6]; at 0.5 µM,-31.4% (inactive)
same,inhibition,[6]; [31],-18.4%
same,inhibition,[6]; [32],-84.8%
same,inhibition,[7]; at 0.5 µM,-9.1% (inactive)
same,inhibition,[7]; [33],-11%
same,inhibition,[7]; [34],-9.78%
same,inhibition,[8]; at 0.5 µM,-10.1% (inactive)
same,inhibition,[8]; [35],-8.96%
same,inhibition,[8]; [36],-25.3%
same,inhibition,[9]; at 0.5 µM,-9.84% (inactive)
same,inhibition,[9]; [25],-1.3%
same,inhibition,[9]; [26],9.04%
same,inhibition,[10]; at 0.5 µM,-1.85% (inactive)
same,inhibition,[10]; [37],1.63%
same,inhibition,[10]; [38],-10.7%
same,inhibition,[10]; [39],-1.11%
same,inhibition,[10]; [40],-9.18%
same,inhibition,[11]; [41],-2.42%
same,inhibition,[11]; at 0.5 µM,-5.52% (inactive)
same,inhibition,[11]; [42],1.78%
same,inhibition,[12],-6.61% (inactive)
same,inhibition,[12]; [43],-1.7%
same,inhibition,[12]; [44],-14.9%
same,inhibition,[13]; at 0.5 µM,7.93% (inactive)
same,inhibition,[13]; [45],-30.4%
same,inhibition,"[13]; cisplatin combination, at 5 µM",16.2%
same,inhibition,[13]; [46],42.2%
same,inhibition,"[13]; single agent, at 5 µM",-18%
same,inhibition,[14]; at 0.5 µM,-13.9% (inactive)
same,inhibition,"[14]; cisplatin combo, at 5 µM",-23.5%
same,inhibition,[14]; [47],-4.14%
same,inhibition,[14]; [25],-19%
same,inhibition,"[14]; single agent, at 5 µM",15.2%
same,inhibition,[15]; at 0.5 µM,-24.6% (inactive)
same,inhibition,[15]; [22],-20.2%
same,inhibition,[15]; [23],-28.8%
same,inhibition,"[15]; single agent, at 0.05 µM",-9.67%
same,inhibition,"[15]; single agent, at 5 µM",-66.7%
